In PubChem BioAssay (NCI):
This is part of a sample that, as a whole, favours compounds with a hit. Of some 79,000 tested, about 15% had one in any assay. Calls of active or inactive are those of the source. Rule as the data show it: active = growth inhibition above about 70%; inactive = the rest.

Key:
[1] = NCI Yeast Anticancer Drug Screen. Data for the rad52 strain (AID 147);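 also: 0% = growth of vehicle-treated control cultures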; conditions: S. cerevisiae rad52 mutant growth inhibition, hits give high values
Outline: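 Compounds are applied to a genetically defined yeast strain lacking normal DNA damage repair, and inhibition of growth is expressed relative to cultures given vehicle only.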

[2] = NCI Yeast Anticancer Drug Screen. Data for the wt1 strain (AID 149);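 also: 0% = growth of vehicle-treated wt1 cultures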; conditions: S. cerevisiae wt1 strain (SPY 50644) growth inhibition, hits give high values
Outline: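 Compounds are added to wt1 yeast cultures. Growth is then measured. Inhibition is expressed relative to vehicle-treated controls.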

[3] = NCI Yeast Anticancer Drug Screen. Data for the rad50EPP+ strain (AID 151);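 also: 0% = growth of vehicle-treated control cultures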; conditions: S. cerevisiae rad50 mutant strain, hits give high values
Outline: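 Compounds were applied to the rad50EPP+ yeast strain, which bears a defined DNA repair alteration, and growth inhibition was determined relative to vehicle-treated cultures.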

[4] = NCI Yeast Anticancer Drug Screen. Data for the rad50 strain (AID 155);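 also: 0% = growth of vehicle-only cultures of the same strain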; conditions: S. cerevisiae rad50 strain growth inhibition, hits give high values
Outline: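 Inhibition values express reduced yeast growth in compound-treated cultures relative to vehicle-treated controls.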

[5] = NCI Yeast Anticancer Drug Screen. Data for the mec2-1 strain (AID 157); conditions: S. cerevisiae mec2-1 strain, hits give high values
Outline: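 Strain: mec2-1 (DNA repair/cell cycle alteration). Compound exposure, then growth measured; inhibition expressed relative to vehicle.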

[6] = NCI Yeast Anticancer Drug Screen. Data for the rad14 strain (AID 159);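 also: 0% = growth of vehicle-treated control cultures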; conditions: S. cerevisiae rad14 strain growth inhibition, hits give high values
Outline: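 A mutant yeast strain defective in DNA damage repair is treated with compound; inhibition of its growth is scored against untreated, vehicle-exposed cultures.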

[7] = NCI Yeast Anticancer Drug Screen. Data for the sgs1 mgt1 strain (AID 161);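 also: 0% = growth of cultures given vehicle only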; conditions: S. cerevisiae sgs1 mgt1 strain, hits give high values
Outline: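 Inhibition of yeast growth, normalised to vehicle-treated controls, is reported for a strain bearing genetic alterations in DNA damage repair.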

[8] = NCI Yeast Anticancer Drug Screen. Data for the CLN2oe strain (AID 163);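 also: 0% = growth of vehicle-only control cultures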; conditions: S. cerevisiae CLN2oe strain, hits give high values
Outline: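 Growth of a genetically modified yeast strain is measured after compound exposure and compared with cultures given vehicle alone.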

[9] = NCI Yeast Anticancer Drug Screen. Data for the cln2 rad14 strain (AID 165);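 also: 0% = growth equal to vehicle treated cultures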; conditions: S. cerevisiae cln2 rad14 strain, hits give high values
Outline: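 Compounds are applied to the cln2 rad14 yeast strain, and growth is then compared with that of vehicle-treated cultures to give inhibition.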

[10] = NCI Yeast Anticancer Drug Screen. Data for the bub3 strain (AID 167); conditions: S. cerevisiae bub3 mutant strain, hits give high values
Outline: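 Steps: expose the mutant yeast strain to compound; grow alongside vehicle-treated cultures; measure growth; express inhibition against the vehicle cultures.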

[11] = NCI Yeast Anticancer Drug Screen. Data for the wt2 strain (AID 169);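 also: 0% = growth of vehicle-treated yeast cultures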; conditions: S. cerevisiae wt2 strain growth inhibition, hits give high values
Outline: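 This strain belongs to a panel of yeast strains with defined genetic alterations in DNA damage repair or cell cycle control. Compounds are applied, and growth inhibition is measured against vehicle-treated cultures.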

[12] = NCI Yeast Anticancer Drug Screen. Data for the mlh1 strain (AID 171);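 also: 0% = growth of vehicle-treated control cultures of the same strain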; conditions: S. cerevisiae mlh1 strain growth inhibition, hits give high values
Outline: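 Growth of the mutant yeast strain after compound exposure, expressed as inhibition relative to vehicle-only controls.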

[13] = NCI Yeast Anticancer Drug Screen. Data for the sgs1 strain (AID 173);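 also: 0% = growth of vehicle-only control cultures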; conditions: S. cerevisiae sgs1 mutant, hits give high values
Outline: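 Growth of a yeast strain bearing a defined genetic alteration is measured after compound treatment. Inhibition is expressed relative to vehicle-only controls.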

[14] = NCI Yeast Anticancer Drug Screen. Data for the mlh1 rad18 strain (AID 175); conditions: S. cerevisiae mlh1 rad18 strain growth inhibition, hits give high values
Outline: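 Read-out is yeast growth inhibition, calculated against vehicle-only controls. The compound was applied to a strain engineered with DNA damage repair alterations.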

[15] = NCI Yeast Anticancer Drug Screen. Data for the rad18 strain (AID 177); conditions: S. cerevisiae rad18 mutant growth inhibition, hits give high values
Outline: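 Growth of the mutant yeast strain after compound exposure, normalised to vehicle-only cultures.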

[16] = at 5.0 µM (retest, dose inferred, filed as 0.5)
[17] = at 50.0 µM (retest, dose inferred, filed as 5.0)

Measured: growth inhibition

O=Cc1coc2ccccc2c1=O
inactive: [1]; at 1.2 µM -9% | [1]; at 3.7 µM 3% | [1]; at 11.0 µM 11% | [1]; at 33.0 µM 22% | [1]; at 100.0 µM 48% | [2]; at 1.2 µM 10% | [2]; at 3.7 µM 19% | [2]; at 11.0 µM 18% | [2]; at 33.0 µM 22% | [2]; at 100.0 µM 42% | [3]; at 1.2 µM 2% | [3]; at 3.7 µM 11% | [3]; at 11.0 µM 28% | [3]; at 33.0 µM 66% | [4]; at 1.2 µM -23% | [4]; at 3.7 µM 10% | [4]; [16] 12% | [4]; at 11.0 µM 17% | [4]; at 33.0 µM 24% | [4]; [17] 26% | [4]; at 50.0 µM 20.4% | [4]; at 100.0 µM 57% | [5]; at 1.2 µM -7% | [5]; at 3.7 µM 12% | [5]; [16] -15% | [5]; at 11.0 µM 18% | [5]; at 33.0 µM 18% | [5]; at 50.0 µM 35.2% | [5]; at 100.0 µM 65% | [6]; at 1.2 µM -16% | [6]; at 3.7 µM -7% | [6]; at 11.0 µM 8% | [6]; at 33.0 µM 16% | [7]; [16] 9% | [8]; at 1.2 µM -1% | [8]; at 3.7 µM 25% | [8]; at 11.0 µM 27% | [8]; at 33.0 µM 2% | [8]; at 100.0 µM 40% | [9]; [16] 6% | [9]; [17] 19% | [10]; at 1.2 µM 5% | [10]; at 3.7 µM 13% | [10]; [16] 2% | [10]; at 11.0 µM 8% | [10]; at 33.0 µM 15% | [10]; at 100.0 µM 51% | [11]; at 1.2 µM -17% | [11]; at 3.7 µM -11% | [11]; at 11.0 µM 3% | [11]; at 33.0 µM 12% | [12]; at 1.2 µM 1% | [12]; at 3.7 µM 5% | [12]; at 11.0 µM 24% | [12]; at 33.0 µM 30% | [12]; at 100.0 µM 61% | [13]; at 1.2 µM 0% | [13]; at 3.7 µM 14% | [13]; at 11.0 µM 23% | [13]; at 33.0 µM 32% | [13]; at 100.0 µM 60% | [14]; [16] -1% | [14]; [17] 16% | [14]; at 50.0 µM 62.4% | [15]; at 1.2 µM 5% | [15]; at 3.7 µM 19% | [15]; at 11.0 µM 18% | [15]; at 33.0 µM 20% | [15]; at 100.0 µM 67%
active: [3]; at 100.0 µM 91% | [5]; [17] 70% | [6]; at 100.0 µM 95% | [7]; [17] 98% | [7]; at 50.0 µM 89.7% | [9]; at 50.0 µM 75.2% | [10]; [17] 87% | [10]; at 50.0 µM 88.8% | [11]; at 100.0 µM 99%

O=[N+]([O-])c1c(/C=N/Nc2ccccc2)oc(-c2ccc3c(c2)OCO3)c1-c1ccc2c(c1)OCO2
inactive: [1]; at 1.2 µM 0% | [1]; at 3.7 µM 6% | [1]; at 11.0 µM 20% | [1]; at 33.0 µM 67% | [2]; at 1.2 µM -1% | [2]; at 3.7 µM 0% | [2]; at 11.0 µM -1% | [2]; at 33.0 µM 19% | [2]; at 100.0 µM 62% | [3]; at 1.2 µM -4% | [3]; at 3.7 µM 1% | [3]; at 11.0 µM 11% | [3]; at 33.0 µM 31% | [3]; at 100.0 µM 46% | [4]; at 1.2 µM -1% | [4]; at 3.7 µM 2% | [4]; at 11.0 µM 7% | [4]; at 33.0 µM 56% | [5]; at 1.2 µM 0% | [5]; at 3.7 µM 0% | [5]; [16] 8% | [5]; at 11.0 µM 8% | [5]; at 33.0 µM 37% | [5]; [17] 8% | [6]; at 1.2 µM 0% | [6]; at 3.7 µM -2% | [6]; at 11.0 µM 2% | [6]; at 33.0 µM 20% | [8]; at 1.2 µM -1% | [8]; at 3.7 µM 4% | [8]; at 11.0 µM 9% | [8]; at 33.0 µM 46% | [9]; [16] -17% | [9]; [17] -17% | [10]; at 1.2 µM -9% | [10]; at 3.7 µM -8% | [10]; [16] -21% | [10]; at 11.0 µM 8% | [10]; at 33.0 µM 39% | [10]; [17] -21% | [10]; at 100.0 µM 60% | [11]; at 1.2 µM 0% | [11]; at 3.7 µM 1% | [11]; at 11.0 µM 5% | [11]; at 33.0 µM 44% | [12]; at 1.2 µM -3% | [12]; at 3.7 µM -2% | [12]; at 11.0 µM 3% | [12]; at 33.0 µM 36% | [13]; at 1.2 µM -2% | [13]; at 3.7 µM -2% | [13]; at 11.0 µM 7% | [13]; at 33.0 µM 65% | [14]; [16] 38% | [14]; [17] 38% | [15]; at 1.2 µM -8% | [15]; at 3.7 µM -5% | [15]; at 11.0 µM 8% | [15]; at 33.0 µM 69%
active: [1]; at 100.0 µM 88% | [4]; [16] 88% | [4]; [17] 88% | [4]; at 50.0 µM 80.3% | [4]; at 100.0 µM 86% | [5]; at 50.0 µM 88.2% | [5]; at 100.0 µM 81% | [6]; at 100.0 µM 91% | [7]; [16] 87% | [7]; [17] 87% | [7]; at 50.0 µM 83% | [8]; at 100.0 µM 77% | [9]; at 50.0 µM 86.8% | [10]; at 50.0 µM 82.5% | [11]; at 100.0 µM 88% | [12]; at 100.0 µM 73% | [13]; at 100.0 µM 89% | [14]; at 50.0 µM 84.2% | [15]; at 100.0 µM 87%
